Screening results: PubChem BioAssay, National Center for Advancing Translational Sciences (NCATS)
NPR1 antag = human Npr1 receptor antagonism; P16066; HEK293 hNpr1 GloSensor cGMP, ANP-stimulated luminescence; Potency, µM (doses to about 46.3 µM), most hits filed as inhibitors; actives 1.6% (n = 76,000); AID 1347048; calls by dose curve; further: nearly all actives have a fitted effect of over 60% in size
Target sequence (P16066 whole entry, looked up): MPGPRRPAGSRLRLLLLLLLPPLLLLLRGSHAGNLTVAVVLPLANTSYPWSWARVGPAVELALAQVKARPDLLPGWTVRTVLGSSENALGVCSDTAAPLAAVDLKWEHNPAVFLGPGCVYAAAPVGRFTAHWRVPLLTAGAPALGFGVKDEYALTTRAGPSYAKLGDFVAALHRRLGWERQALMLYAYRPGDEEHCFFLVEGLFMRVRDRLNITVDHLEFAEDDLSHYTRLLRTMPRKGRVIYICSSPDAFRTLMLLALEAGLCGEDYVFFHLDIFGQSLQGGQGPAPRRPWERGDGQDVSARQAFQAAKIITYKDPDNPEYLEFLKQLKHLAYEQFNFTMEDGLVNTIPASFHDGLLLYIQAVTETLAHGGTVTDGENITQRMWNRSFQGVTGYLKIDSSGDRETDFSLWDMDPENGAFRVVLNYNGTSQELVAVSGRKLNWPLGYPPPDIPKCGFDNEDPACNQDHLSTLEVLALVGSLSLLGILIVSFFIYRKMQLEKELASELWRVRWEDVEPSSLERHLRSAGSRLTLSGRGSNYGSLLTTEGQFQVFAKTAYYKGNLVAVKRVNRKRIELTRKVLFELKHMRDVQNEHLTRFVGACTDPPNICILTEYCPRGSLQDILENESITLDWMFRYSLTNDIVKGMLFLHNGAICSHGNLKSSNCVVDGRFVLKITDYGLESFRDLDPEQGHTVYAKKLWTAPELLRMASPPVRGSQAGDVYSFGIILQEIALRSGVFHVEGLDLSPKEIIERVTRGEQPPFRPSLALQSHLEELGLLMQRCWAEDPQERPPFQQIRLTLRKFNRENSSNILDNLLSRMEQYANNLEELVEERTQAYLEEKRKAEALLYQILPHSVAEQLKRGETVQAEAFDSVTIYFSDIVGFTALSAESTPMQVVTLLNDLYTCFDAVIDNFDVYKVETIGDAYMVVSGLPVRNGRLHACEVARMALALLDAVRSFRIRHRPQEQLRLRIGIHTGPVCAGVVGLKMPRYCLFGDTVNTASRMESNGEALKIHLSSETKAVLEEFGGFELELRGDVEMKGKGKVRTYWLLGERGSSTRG
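HEK293 cells stably expressing human Npr1 and cGMP GloSensor pGS-40F, loaded 2 h with 2% GloSensor reagent, given compound 30 min at room temperature. Luminescence read before and 20 min after 0.1 nM hNppA.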
Luciferase inh = Photinus pyralis luciferase inhibition; Potency, µM (series often up to 115 µM), actives largely listed as inhibitors; P08659; purified P. pyralis luciferase, luminescence, biochemical; actives 2.5% (n = 76,000); AID 1347043; further: nearly all actives have a fitted effect of over 65% in size
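Purified P. pyralis luciferase (10nM final) in 50mM Tris acetate pH 7.5, 10mM Mg acetate, 0.01% Tween-20, 0.05% BSA with 10uM D-luciferin and 10uM ATP. Compounds titrated qHTS. Luminescence imaged on CCD.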
GPT2 inhibitor = inhibitors of human GPT2 alanine aminotransferase; Q8TD30; Recombinant GPT2, coupled pyruvate oxidase/HRP Amplex Red fluorescence; Potency, µM (doses to about 57.7 µM), hits mostly inhibitors; actives 0.25% (n = 100,000); further: nearly all actives have a fitted effect of over 60% in size
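Recombinant GPT2 (10ng/uL) with 250uM a-KG and 2mM L-alanine, 30 min at room temperature, in HEPES pH 7.5 buffer. Pyruvate detected by pyruvate oxidase/HRP/Amplex Red fluorescence after 30 min in the dark; AOA (50uM) as positive control.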
3T3 cytotox = NIH 3T3 cell cytotoxicity; Potency, µM (series often up to 96.7 µM), actives largely listed as inhibitors; NIH 3T3 viability, CellTiter-Glo ATP luminescence, 48-72 h; actives 4.3% (n = 94,000); further: nearly all actives have a fitted effect of over 55% in size
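Luminescent ATP readout (CellTiter-Glo, 10 min RT) after 48 or 72 hr compound exposure of NIH 3T3 cells seeded at 400 cells/well in 1536-well format; quantitative HTS.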
HEK293 tox = kills HEK 293 cells; HEK 293 viability, ATP luminescence (CellTiter-Glo), 48-72 h; Potency, µM (doses to about 115 µM), most hits filed as inhibitors; actives 6.6% (n = 94,000); AID 1345083; further: nearly all actives have a fitted effect of over 60% in size
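HEK 293 cells seeded at 250 cells/well were exposed to compound for 48 or 72 hr at 37 degree Celsius. Viability taken as ATP content by CellTiter-Glo luminescence.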
Numbers stand for hits; . = inactive; ? = inconclusive; / = no result given; ! = not confirmed by another sample. An excerpt weighted towards active compounds, which were near 10% of everything screened. Unless noted, the call rests on the fitted dose curve; in most records, active means well fitted curve in the direction sought with a large enough effect; inconclusive means small, poorly fitted or top-dose-only effect, or another doubt; inactive means no such curve, though single readings can be large; an effect the other way counts as inactive or inconclusive.

SMILES	NPR1 antag	Luciferase inh	GPT2 inhibitor	3T3 cytotox	HEK293 tox
CCOC(=O)C1=CN(CC(=O)N(CC)c2cccc(C)c2)S(=O)(=O)N=C1C	.	.	.	.	?
O=C(NC1CCCCCC1)c1ccc2nc(-c3ccncc3)oc2c1	/	/	?	.	.
CN1c2cc(C(=O)NCc3ccc(OC(F)(F)F)cc3)ccc2C(=O)N2CCCCC21 (stereo not given)	.	.	.	?	?
COc1ccc(-c2noc(-c3ncn4c3COC(c3ccc(F)cc3)C4)n2)c(OC)c1 (stereo not given)	.	.	.	32µM	35µM
COc1ccccc1-c1ccc(C(=O)N2CCC(NC(=O)Cc3ccc(F)cc3)CC2)cc1	/	/	.	45µM!	?
Cc1ccc(C(=O)N2CCCN(c3cc(-c4ccc(Br)cc4)[nH]n3)CC2)cn1	?	.	.	.	?
Cc1ccc(CN2CC(Cn3c(C)cnc3-c3ccncc3)C2)o1	/	/	.	.	.
COC(=O)[C@@H]1Cc2c([nH]c3ccccc23)[C@H]2C[C@@H](NCCNC(C)=O)C[C@@H](c3ccccc3)N21	.	?	.	79µM	?
O=C(Nc1cccc(Cl)c1)c1cc(-c2ccc[nH]2)n[nH]1	?	1.6µM	.	.	.
O=C(c1cc2cc(F)ccc2[nH]1)N1CCC(CO)(CCCc2ccccc2)CC1	.	.	.	?	?
COc1ccc(NC(=O)O[C@@H]2CO[C@H]3[C@@H]2OC[C@@H]3NC(=O)Nc2cccc(C#N)c2)cc1	.	.	.	.	.
COc1ccc(-c2ccnc(N[C@H]3CO[C@H]4[C@@H]3OC[C@@H]4NS(=O)(=O)c3ccc4ccccc4c3)n2)cc1	?	.	.	?	22.4µM
CCN1c2cc(C(=O)Nc3ccc4c(c3)CCC4)ccc2C(=O)N2CCCCC21 (stereo not given)	.	?	.	12.6µM	22.4µM
Cn1c(CNC(=O)C2(C)CCCCC(=O)N2)nc2ccccc21 (stereo not given)	.	.	.	40µM	45µM
CCOc1cc(C(=O)NC2CCN(c3cc(-c4ccc(OC)cc4)[nH]n3)C2)cc(OCC)c1OCC (stereo not given)	.	.	.	22.4µM	39.8µM
CNC(=O)c1cc(C2CC2)nc2c1c(C1CCN(C(=O)NC(C)C)C1)nn2C (stereo not given)	/	/	/	.	.
Cc1ccc(Nc2ccnc(N3CCC(NC(=O)Nc4ccccc4)CC3)n2)cc1	/	/	.	?	?
O=C(Nc1cnc(-c2cccnc2)nc1)C1CCCC1	.	32µM	.	.	.
CCCCCC(=O)Nc1nc2c(s1)C[C@@H]1[C@](C)(CO)[C@H](O)CC[C@@]1(C)[C@@H]2CC(=O)N[C@@H](CO)CC(C)C	.	.	?	79.4µM	?
Cc1noc(C)c1-c1cc2cc(C(C)C)oc2c(-c2cccc(CO)c2)n1	.	.	.	?	71µM
O=C1Nc2ccccc2CN(C/C=C/c2ccccc2)C12CCNC2 (stereo not given)	/	/	.	25µM	?
CCCCc1cc(C[C@H]2CNCC[C@H]2CC(=O)NC2CCCCC2)no1	.	.	.	?	?
O=C(NCc1ccc(F)cc1)c1nc2sccn2c1-c1ccccc1	/	/	.	.	.
Cc1ccc(-c2cccc(CN3CCCC(NC(=O)Nc4ccccc4F)C3)c2)cc1Cl (stereo not given)	/	/	.	28µM	18µM
CCNC(=O)N1CC(C(=O)NCc2cccc(F)c2)CC(c2ccc(F)c(C)c2)C1 (stereo not given)	.	.	.	?	?
SMILES	NPR1 antag	Luciferase inh	GPT2 inhibitor	3T3 cytotox	HEK293 tox
Cc1ccc(Nc2ccnc(N3CCC(NC(=O)NC4CCCC4)CC3)n2)cc1	/	/	.	.	.
C1CC(COCCc2noc(C3CNC3)n2)CCO1	.	.	.	13µM	7.9µM
CCN1C(=O)CCc2cc(NC(=O)CC(C)C)ccc21	.	.	.	.	.
COc1ccc(C(=O)Nc2nc3c(s2)C[C@@H]2[C@](C)(CO)[C@H](O)CC[C@@]2(C)[C@@H]3CC(=O)NCc2ccco2)cc1	.	.	.	?	79µM
CNC(=O)N1CCC2(CC1)CC(N(Cc1ccc(F)cc1)C1CC1)CCO2 (stereo not given)	.	.	.	.	.
C#CCNC(=O)C1CCN(c2nccc(Nc3ccc(OC)cc3)n2)CC1	/	/	.	?	?
